Data on 69 molecules can be found in the supplement of paper PMC10498489.

Hit rate of the full screen: of about 2,300 compounds, about 330 (14%) showed activity. Only a sample is shown. Unmarked numbers belong to inactive results.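 Rule for the calls: active = median modified Z-score above 1.96; inactive = 1.96 or below.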

The test system of the assay is HepG2 Srxn1-GFP reporter cells (+30 nM CDDO-Me). The experiment in a line: Srxn1-GFP intensity median modified Z-score relative to plate median; higher = stronger NRF2 / oxidative stress reporter activation, active = hit call of the paper. The following applies: 10 µM; exposure time: 24h. In outline: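 In 96-well plates holding 20,000 HepG2 Srxn1-GFP BAC reporter cells per well, compound at 10 μM and an NRF2 activator at 30 nM were added together for 24 h, with DMSO at ≤0.1%, across three replicate plates. After fixation in formaldehyde and Hoechst staining, confocal images were analysed cell by cell for cytoplasmic GFP, and images containing under 100 cells were excluded. Values are replicate medians of the per-plate modified Z-score of GFP intensity, scaled by 1.4826 × median absolute deviation.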
In the case of `Cc1c[nH]c(=NC(=O)C2C(=O)c3ccccc3S(=O)(=O)N2C)s1` (centres undefined) [euspeclibcmpd2190], the “Srxn1-GFP intensity median modified Z-score” value is -0.367.

Turning to `CS(=O)(=O)c1ccc([C@H](O)[C@H](CF)NC(=O)C(Cl)Cl)cc1` [euspeclibcmpd827], the “Srxn1-GFP intensity median modified Z-score” value is -0.193.

For `O=c1c(O)c(-c2ccccc2)oc2ccccc12` [euspeclibcmpd1679], the “Srxn1-GFP intensity median modified Z-score” value is 1.3.

As to `COc1ccc2c(c1)OCC(Cc1ccc(OC)c(OC)c1)C2=O` (centres undefined) [euspeclibcmpd1645], the “Srxn1-GFP intensity median modified Z-score” value is 15.4 (active).

For the molecule `Cc1nnc(SC=C2CSC3C(NC(=O)Cn4cnnn4)C(=O)N3C2C(=O)O)s1` (centres undefined) [euspeclibcmpd2337], the “Srxn1-GFP intensity median modified Z-score” value was 0.336.

With `COc1ccc2oc(-c3ccccc3)c(OC)c(=O)c2c1` [euspeclibcmpd1782], the “Srxn1-GFP intensity median modified Z-score” value was 1.28.

Regarding `NC(COCc1ccccc1)C(=O)O` (centres undefined) [euspeclibcmpd2285], the “Srxn1-GFP intensity median modified Z-score” value is -0.141.

As to `N#CCC(=O)NN` [euspeclibcmpd1098], the “Srxn1-GFP intensity median modified Z-score” value is 3.08 (active).

`N=C(N)N/N=C\c1c(Cl)cccc1Cl` [euspeclibcmpd143]: the “Srxn1-GFP intensity median modified Z-score” value was 0.55.

Take `C[C@@H]1CC2C3CC=C4CC(=O)C=C[C@]4(C)[C@@]3(Cl)[C@@H](O)C[C@]2(C)[C@@]1(OC(=O)c1ccco1)C(=O)CCl` (stereo partly drawn) [euspeclibcmpd756]: the “Srxn1-GFP intensity median modified Z-score” value was 2.37 (active).

For the molecule `N[C@@H](CC(=O)N1CCn2c(nnc2C(F)(F)F)C1)Cc1cc(F)c(F)cc1F` [euspeclibcmpd2166], the “Srxn1-GFP intensity median modified Z-score” value is 12.2 (active).

As for `COc1ccc2c(c1)OCC(Cc1ccc(O)c(OC)c1)C2=O` (centres undefined) [euspeclibcmpd1837], the “Srxn1-GFP intensity median modified Z-score” value was 0.677.

`COc1cc(C)c(C(=O)O)c(O)c1` [euspeclibcmpd2356]: the “Srxn1-GFP intensity median modified Z-score” value was -0.209.

Regarding `CC(C)C(N)C(=O)OCC(CO)OCn1cnc2c(=O)[nH]c(=N)[nH]c21` (stereo not drawn) [euspeclibcmpd624], the “Srxn1-GFP intensity median modified Z-score” value was -0.125.

Turning to `CC(=O)Oc1ccc2c(C)cc(=O)oc2c1` [euspeclibcmpd2400], the “Srxn1-GFP intensity median modified Z-score” value is -0.419.

Regarding `Cc1c(N=c2[nH]cccc2C(=O)O)cccc1C(F)(F)F` [euspeclibcmpd1313], the “Srxn1-GFP intensity median modified Z-score” value is 0.328.

In the case of `CC(C)CCCC(C)C1CCC2C3CC[C@H]4CCCC[C@]4(C)C3CC[C@]12C` (stereo partly drawn) [euspeclibcmpd1324], the “Srxn1-GFP intensity median modified Z-score” value is 1.13.

Take `C[C@@H]1CC2C3CC(F)=C4CC(=O)C=C[C@]4(C)[C@@]3(F)[C@@H](O)C[C@]2(C)[C@@]1(O)C(=O)CO` (some centres undefined) [euspeclibcmpd415]: the “Srxn1-GFP intensity median modified Z-score” value was -0.177.

As for `COc1ccc(C=CC(=O)c2cc(O)ccc2O)cc1` [euspeclibcmpd1400], the “Srxn1-GFP intensity median modified Z-score” value is -0.058.

`CC(C)C(=O)Nc1ccc([N+](=O)[O-])c(C(F)(F)F)c1` [euspeclibcmpd362]: the “Srxn1-GFP intensity median modified Z-score” value was 3.07 (active).

With `COc1cc2occ(-c3ccccc3)c(=O)c2c(OC)c1C` [euspeclibcmpd2367], the “Srxn1-GFP intensity median modified Z-score” value is 3.02 (active).

As for `O=C(O)C1=C(CSc2nnnn2CS(=O)(=O)O)CSC2C(NC(=O)C(O)c3ccccc3)C(=O)N12` (centres undefined) [euspeclibcmpd2255], the “Srxn1-GFP intensity median modified Z-score” value is 0.114.

With `CC(=O)OCC(=O)[C@@]12OC(C)(C)O[C@@H]1CC1C3CC(F)=C4CC(=O)C=C[C@]4(C)[C@@]3(F)[C@@H](O)C[C@@]12C` (some centres undefined) [euspeclibcmpd130], the “Srxn1-GFP intensity median modified Z-score” value was -0.571.

Consider `CC(=O)C1(O)CCC2C3CC(C)=C4CC(=O)C=CC4(C)C3(F)C(O)CC21C` (stereo not drawn) [euspeclibcmpd1970], for which the “Srxn1-GFP intensity median modified Z-score” value is -0.646.

On to `C[C@H]1[C@H](C)CC[C@]2(C(=O)O)CC[C@]3(C)C(=CCC4[C@@]5(C)C[C@@H](O)[C@H](O)[C@@](C)(CO)C5[C@H](O)C[C@]43C)[C@H]12` (stereo partly drawn) [euspeclibcmpd1692], for which the “Srxn1-GFP intensity median modified Z-score” value was -0.252.

Consider `CN1CCC(c2c3ccccc3cc(=O)c3sccc23)CC1` [euspeclibcmpd331], for which the “Srxn1-GFP intensity median modified Z-score” value is 0.863.

Regarding `C[C@H]1[C@H]2CCC3C4CC=C5C[C@@H](N(C)C)CC[C@]5(C)C4CC[C@@]32CN1C` (stereo partly drawn) [euspeclibcmpd1801], the “Srxn1-GFP intensity median modified Z-score” value is -0.317.

Consider `CC(=O)O[C@H]1C[C@@H](OC(C)=O)C(C)(C)C2CC(=O)[C@]3(C)C(CC[C@@]4(C)C(C(=O)O)OC(=O)C5OC543)[C@]21C` (some centres undefined) [euspeclibcmpd1389], for which the “Srxn1-GFP intensity median modified Z-score” value is -0.386.

As for `OCc1cc(O)c2c(O)c3c(O)cccc3c([C@@H]3O[C@H](CO)[C@@H](O)[C@H](O)[C@H]3O)c2c1` [euspeclibcmpd1140], the “Srxn1-GFP intensity median modified Z-score” value was -0.523.

Regarding `Oc1ccc(OCc2ccccc2)cc1` [euspeclibcmpd515], the “Srxn1-GFP intensity median modified Z-score” value was 1.16.

Consider `COc1cc2[nH]c(N(C)CCCNC(=O)C3CCCO3)nc(=N)c2cc1OC` (centres undefined) [euspeclibcmpd2275], for which the “Srxn1-GFP intensity median modified Z-score” value is -0.081.

Take `O=C(O)c1ccccc1Nc1ccccc1` [euspeclibcmpd1737]: the “Srxn1-GFP intensity median modified Z-score” value was -0.16.

Consider `N=c1[nH]c(=O)c2ncn(COCCO)c2[nH]1` [euspeclibcmpd586], for which the “Srxn1-GFP intensity median modified Z-score” value was 0.00752.

`N=C(N)SCCN` [euspeclibcmpd1761]: the “Srxn1-GFP intensity median modified Z-score” value was 3.8 (active).

Regarding `COc1cc(C(=O)NCc2ccc(OCCN(C)C)cc2)cc(OC)c1OC` [euspeclibcmpd309], the “Srxn1-GFP intensity median modified Z-score” value is 0.482.

On to `CCOc1ccc(C(=O)c2ccc(O)c(O)c2O)cc1` [euspeclibcmpd1369], for which the “Srxn1-GFP intensity median modified Z-score” value is 0.486.

As for `C[C@@H]1CC[C@H]2C(C)(C)C3CC12CC[C@@]3(C)O` (some centres undefined) [euspeclibcmpd1468], the “Srxn1-GFP intensity median modified Z-score” value is -0.304.

For `CCCOc1ccccc1-c1nc(=O)c2[nH]nnc2[nH]1` [euspeclibcmpd2036], the “Srxn1-GFP intensity median modified Z-score” value was -0.165.

As to `O=c1cc(-c2ccccc2)oc2cc(O)ccc12` [euspeclibcmpd1489], the “Srxn1-GFP intensity median modified Z-score” value was -0.269.

As for `COc1ccc(C(=O)/C=C/c2cccc(Cl)c2)cc1`, the “Srxn1-GFP intensity median modified Z-score” value is 0.75.

For `CCC(C)(C)c1ccc(CC(C)CN2C[C@@H](C)O[C@@H](C)C2)cc1` (some centres undefined) [euspeclibcmpd489], the “Srxn1-GFP intensity median modified Z-score” value is 1.75.

On to `N=c1[nH]c(C(CCC(=O)O)C(=O)N=C2C(=O)N3C(C(=O)O)=CCS[C@H]23)cs1` (some centres undefined) [euspeclibcmpd717], for which the “Srxn1-GFP intensity median modified Z-score” value is -0.318.

Turning to `C[C@@H](COc1ccccc1)N[C@H](C)[C@H](O)c1ccc(O)cc1` [euspeclibcmpd167], the “Srxn1-GFP intensity median modified Z-score” value is 4.4 (active).

In the case of `COc1cc(C)c2c(=O)c(-c3ccccc3)coc2c1` [euspeclibcmpd1711], the “Srxn1-GFP intensity median modified Z-score” value was 0.917.

In the case of `CC1=C(C(=O)O)N2C(=O)[C@@H](NC(=O)C(N)c3ccc(O)cc3)[C@H]2SC1` (some centres undefined) [euspeclibcmpd47], the “Srxn1-GFP intensity median modified Z-score” value is 0.774.

On to `O=C(O)[C@H](O)[C@@H](O)[C@H](O)[C@H](O)CO` [euspeclibcmpd2450], for which the “Srxn1-GFP intensity median modified Z-score” value was 0.571.

As to `CON(C)C(=O)c1ccccc1Nc1cccc(C(F)(F)F)c1`, the “Srxn1-GFP intensity median modified Z-score” value was 1.46.

As for `CC1(C)CC2C(=O)CCC3OC3(C)CCC21` (stereo not drawn) [euspeclibcmpd2011], the “Srxn1-GFP intensity median modified Z-score” value is -0.362.

Turning to `NCCCC(N)CC(=O)NCC1NC(=O)C(CO)NC(=O)C(N)CNC(=O)C(C2CCN=C(N)N2)NC(=O)C(C=NC(N)=O)NC1=O` (stereo not drawn) [euspeclibcmpd1312], the “Srxn1-GFP intensity median modified Z-score” value was 0.

In the case of `CC1CC(=O)NN=C1c1ccc(NN=C(C#N)C#N)cc1` (centres undefined) [euspeclibcmpd481], the “Srxn1-GFP intensity median modified Z-score” value is 0.356.

Take `CCCCC/C=C/CCC(=O)N[C@H]1[C@H](Oc2c3cc4cc2Oc2ccc(cc2Cl)[C@@H](O[C@@H]2O[C@H](CO)[C@@H](O)[C@H](O)[C@H]2NC(C)=O)c2[nH]c(O)c(c5ccc(O)c(c5)c5c(OC6O[C@H](CO)[C@@H](O)[C@H](O)[C@@H]6O)cc(O)cc5c(=C(O)O)[nH]c2O)NC(=O)[C@@H]4NC(=O)[C@H]2NC(=O)C(Cc4ccc(c(Cl)c4)O3)NC(=O)[C@H](N)c3ccc(O)c(c3)Oc3cc(O)cc2c3)O[C@H](CO)[C@@H](O)[C@@H]1O` (some centres undefined) [euspeclibcmpd852]: the “Srxn1-GFP intensity median modified Z-score” value is -0.162.

On to `COc1ccc2c(c1OC)C(=O)O[C@H]2[C@H]1c2c(cc3c(c2OC)OCO3)CCN1C` [euspeclibcmpd216], for which the “Srxn1-GFP intensity median modified Z-score” value was 0.635.

For `CC1(C)C(=O)C2C[C@@]3(O)C4=CC(=O)O[C@@H](c5ccoc5)[C@]4(C)CCC3[C@](C)(C2=O)[C@H]1CC(=O)O` (some centres undefined) [euspeclibcmpd1558], the “Srxn1-GFP intensity median modified Z-score” value is -0.051.

For the molecule `CCC(C)n1nccc1NC(=O)C(C)N1CCSCC1` (centres undefined), the “Srxn1-GFP intensity median modified Z-score” value was 0.365.

For the molecule `Oc1cc2cc(CCN3CCN(c4nsc5ccccc45)CC3)c(Cl)cc2[nH]1` [euspeclibcmpd1992], the “Srxn1-GFP intensity median modified Z-score” value is -0.197.

On to `CC1=C(SC2CNC(C(=O)N(C)C)C2)C(C(=O)O)N2C(=O)[C@H]([C@@H](C)O)[C@@H]12` (stereo partly drawn) [euspeclibcmpd460], for which the “Srxn1-GFP intensity median modified Z-score” value is -0.758.

Take `CCCCC(=O)O[C@]1(C(=O)CO)CCC2C3CC=C4CC(=O)CC[C@]4(C)C3[C@@H](O)C[C@@]21C` (some centres undefined) [euspeclibcmpd786]: the “Srxn1-GFP intensity median modified Z-score” value was -0.698.

As for `C=CCOC(=O)C1=C(C)NC(C)=C(C(=O)OCC=C)C1/C=C/c1ccccc1`, the “Srxn1-GFP intensity median modified Z-score” value is 4.92 (active).

Turning to `COC(=O)C[C@H]1C(C)(C)[C@@H](O)C2CC3=C4C=C(OC)O[C@@H](c5ccoc5)[C@]4(C)CCC3[C@@]1(C)C2=O` (some centres undefined) [euspeclibcmpd1395], the “Srxn1-GFP intensity median modified Z-score” value was 1.94.

With `COCCCCC(=NOCCN)c1ccc(C(F)(F)F)cc1` [euspeclibcmpd828], the “Srxn1-GFP intensity median modified Z-score” value is -0.302.

As for `O=C(O)CCCCCCCC(O)C(O)CCCCCCO` (centres undefined) [euspeclibcmpd1577], the “Srxn1-GFP intensity median modified Z-score” value is -0.245.

With `COc1ccc([C@@H]2CC(=O)c3c(O)cc(O)cc3O2)cc1O` [euspeclibcmpd1483], the “Srxn1-GFP intensity median modified Z-score” value was 0.0163.

On to `COc1cc(C=CC(=O)CC(=O)C=Cc2ccc(O)c(OC)c2)ccc1O` [euspeclibcmpd1307], for which the “Srxn1-GFP intensity median modified Z-score” value is 23.5 (active).

In the case of `CC(C)(CO)C(=O)C(O)NCCC(=O)NCCSSCCNC(=O)CCNC(=O)C(O)C(C)(C)CO` (centres undefined) [euspeclibcmpd1231], the “Srxn1-GFP intensity median modified Z-score” value was -0.621.

In the case of `O=C(O)/C=C/C=C/c1ccc2c(c1)OCO2` [euspeclibcmpd1736], the “Srxn1-GFP intensity median modified Z-score” value is -0.462.

On to `Cc1cc(C)cc(-c2nnc(SCc3csc(Nc4ccccc4)n3)o2)c1`, for which the “Srxn1-GFP intensity median modified Z-score” value was 0.289.

As to `CCOc1cc(CC(=O)N[C@@H](CC(C)C)c2ccccc2N2CCCCC2)ccc1C(=O)O` [euspeclibcmpd908], the “Srxn1-GFP intensity median modified Z-score” value was 0.187.

For `CC(C)C(N)C(=O)OCCOCn1cnc2c(=O)[nH]c(=N)[nH]c21` (centres undefined) [euspeclibcmpd757], the “Srxn1-GFP intensity median modified Z-score” value is 0.568.

`O=C1OCCN1/N=C/c1ccc([N+](=O)[O-])o1` [euspeclibcmpd134]: the “Srxn1-GFP intensity median modified Z-score” value was 2.95 (active).
